Assay results as given in PubChem BioAssay (NCATS).
Results filed as inconclusive are left out. Entries that show only a call come without a potency. Calls of active or inactive are those of the source. Calls come from the whole dose curve; as a rule, active = well fitted cell-killing curve with a large enough effect; inconclusive = small, poorly fitted or top-dose-only effect, or effect the other way; inactive = flat fitted curve, though single readings scatter.

Experiments:
Test in all cases: Primary qHTS to identify gynecologic anti-cancer compounds using libraries of approved drugs and bioactive compounds (AID 1345084); note: nearly all actives have a fitted effect of over 55% in size
CAOV3 = settings: Gynecologic cancer cell panel viability, ATPlite luminescence, 48 h; series mostly up to 57.5 µM
Procedure, shortened: (§1)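 48 h compound exposure at 37 C, 5% CO2; five-point qHTS. ATPlite luminescence readout of cell ATP.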

CASKI = settings: Gynecologic cancer cell panel viability, ATPlite luminescence, 48 h; series mostly up to 57.5 µM
Procedure, shortened: as §1

Es-2 = settings: Gynecologic cancer cell panel viability, ATPlite luminescence, 48 h; series mostly up to 57.5 µM
Procedure, shortened: as §1

HeLa = settings: Gynecologic cancer cell panel viability, ATPlite luminescence, 48 h; series mostly up to 57.5 µM
Procedure, shortened: as §1

Hek293T = settings: Gynecologic cancer cell panel viability, ATPlite luminescence, 48 h, control line for the selectivity index; series mostly up to 57.5 µM
Procedure, shortened: as §1

JEG-3 = settings: Gynecologic cancer cell panel viability, ATPlite luminescence, 48 h; series mostly up to 57.5 µM
Procedure, shortened: as §1

OV90 = settings: Gynecologic cancer cell panel viability, ATPlite luminescence, 48 h; series mostly up to 57.5 µM
Procedure, shortened: as §1

PA-1 = settings: Gynecologic cancer cell panel viability, ATPlite luminescence, 48 h; series mostly up to 57.5 µM
Procedure, shortened: as §1

Tov-21-G = settings: Gynecologic cancer cell panel viability, ATPlite luminescence, 48 h; series mostly up to 57.5 µM
Procedure, shortened: as §1

SKOV3 = settings: Gynecologic cancer cell panel viability, ATPlite luminescence, 48 h; series mostly up to 57.5 µM
Procedure, shortened: as §1
Potency is the fitted concentration of half-maximal effect.

SMILES	Potency (CAOV3)	Potency (CASKI)	Potency (Es-2)	Potency (HeLa)	Potency (Hek293T)	Potency (JEG-3)	Potency (OV90)	Potency (PA-1)	Potency (Tov-21-G)	Potency (SKOV3)
CN1C(C(=O)Nc2ccccn2)=C(O)c2ccccc2S1(=O)=O	inactive	inactive	inactive	inactive	inactive	inactive	inactive	inactive	inactive	
CC(COc1ccccc1)N(CCCl)Cc1ccccc1 (stereo not given)	inactive	inactive	inactive	inactive	inactive	inactive	inactive	inactive	inactive	inactive
CN1CCC(=C2c3ccccc3CC(=O)c3sccc32)CC1	inactive	inactive	inactive	inactive	inactive	inactive	inactive	inactive	inactive	inactive
CC[N+](CC)(CC)CCOc1cccc(OCC[N+](CC)(CC)CC)c1OCC[N+](CC)(CC)CC	inactive	inactive	inactive	inactive	inactive	inactive	inactive	inactive	inactive	inactive
COc1cc2nc(N3CCN(C(=O)C4COc5ccccc5O4)CC3)nc(N)c2cc1OC (stereo not given)	inactive	inactive	inactive	inactive	inactive	inactive		inactive	inactive	
Cc1cc(C(C)(C)C)c(O)c(C)c1CC1=NCCN1	inactive	inactive	inactive	inactive	inactive	inactive	inactive	inactive	inactive	inactive
CC(C)(C)C(=O)Oc1ccc(S(=O)(=O)Nc2ccccc2C(=O)NCC(=O)O)cc1	inactive	inactive	inactive	inactive	inactive	inactive	inactive	inactive	inactive	
COc1ccc(CCN(C)CCCC(C#N)(c2ccc(OC)c(OC)c2)C(C)C)cc1OC (stereo not given)	inactive	inactive	inactive	inactive	inactive	inactive		inactive	inactive	inactive
CCC1(C)CC(=O)NC1=O (stereo not given)	inactive	inactive	inactive	inactive	inactive	inactive		inactive	inactive	inactive
CC(C)(Oc1ccc(C2CC2(Cl)Cl)cc1)C(=O)O (stereo not given)	inactive	inactive	inactive	inactive	inactive	inactive	inactive	inactive	inactive	inactive
Cn1c(=O)c2[nH]cnc2n(C)c1=O	inactive	inactive	inactive	inactive	inactive	inactive	inactive	inactive	inactive	inactive
C[C@@H]1CC(=O)NN=C1c1ccc(NN=C(C#N)C#N)cc1	inactive	inactive	inactive	inactive	inactive	inactive	inactive	inactive	inactive	inactive
COc1cc2nc(N(C)CCCNC(=O)C3CCCO3)nc(N)c2cc1OC (stereo not given)	inactive	inactive	inactive	inactive	inactive	inactive	inactive	inactive	inactive	inactive
COc1ccc2[nH]cc(CCNC(C)=O)c2c1	inactive	inactive	inactive	inactive	inactive	inactive	inactive	inactive	inactive	inactive
CC(C)NCC(O)COc1ccc(CCOCC2CC2)cc1 (stereo not given)	inactive	inactive	inactive	inactive	inactive	inactive	inactive	inactive	inactive	inactive
Clc1ccc2nsnc2c1NC1=NCCN1	inactive	inactive	inactive	inactive	inactive	inactive	inactive	inactive	inactive	inactive
CC1(C)O[C@H]2CC(=O)OC[C@]23[C@H]2CC[C@@]4(C)[C@H](c5ccoc5)OC(=O)[C@H]5O[C@]54[C@]2(C)C(=O)C[C@@H]13	inactive	inactive	inactive	inactive	inactive	inactive	inactive	inactive	inactive	inactive
CCC1(c2ccccc2)C(=O)NCNC1=O	inactive	inactive	inactive	inactive	inactive	inactive	inactive	inactive	inactive	inactive
CN(C)CCOC(c1ccccc1)c1ccccc1	inactive	inactive	inactive	inactive	inactive	inactive	inactive	inactive	inactive	inactive
O=C(c1ccc(OCCN2CCCCC2)cc1)c1c(-c2ccc(O)cc2)sc2cc(O)ccc12	inactive	inactive	inactive	inactive	inactive	inactive	inactive		inactive	
CCOC(=O)c1ncn2c1CN(C)C(=O)c1cc(F)ccc1-2	inactive	inactive	inactive	inactive	inactive	inactive	inactive	inactive	inactive	inactive
CS(=O)(=O)Nc1ccc([N+](=O)[O-])cc1Oc1ccccc1	inactive	inactive	inactive	inactive	inactive	inactive	inactive	inactive	inactive	inactive

SMILES	Potency (CAOV3)	Potency (CASKI)	Potency (Es-2)	Potency (HeLa)	Potency (Hek293T)	Potency (JEG-3)	Potency (OV90)	Potency (PA-1)	Potency (Tov-21-G)	Potency (SKOV3)
N[C@@H](Cc1c[nH]c2ccc(O)cc12)C(=O)O	inactive	inactive	inactive	inactive	inactive	inactive		inactive	inactive	inactive
NCCS(=O)(=O)O	inactive	inactive	inactive	inactive	inactive	inactive	inactive	inactive	inactive	inactive
NC(=O)NO	inactive	inactive	inactive	inactive	inactive	inactive	inactive	inactive	inactive	inactive
Cc1ccccc1N1C(=O)c2cc(S(N)(=O)=O)c(Cl)cc2NC1C (stereo not given)	inactive	inactive	inactive	inactive	inactive	inactive		inactive	inactive	inactive
Cn1ccc2cc3c(cc21)CCN3C(=O)Nc1cccnc1	inactive	inactive	inactive	inactive	inactive	inactive	inactive	inactive	inactive	inactive
Cc1cn([C@H]2C=C[C@@H](CO)O2)c(=O)[nH]c1=O	inactive	inactive	inactive	inactive	inactive	inactive	inactive	inactive	inactive	inactive
CN(C)C(=N)N=C(N)N	inactive	inactive	inactive	inactive	inactive	inactive	inactive	inactive	inactive	inactive
CN(CCOc1ccc(NS(C)(=O)=O)cc1)CCc1ccc(NS(C)(=O)=O)cc1	inactive	inactive	inactive	inactive	inactive	inactive	inactive	inactive	inactive	inactive
Cn1cnc2c1c(=O)[nH]c(=O)n2C	inactive	inactive	inactive	inactive	inactive	inactive	inactive	inactive	inactive	inactive
Nc1ccn([C@H]2CC[C@@H](CO)O2)c(=O)n1	inactive	inactive	inactive	inactive	inactive	inactive	inactive	inactive	inactive	inactive
O=C(C1CCCCC1)N1CC(=O)N2CCc3ccccc3C2C1 (stereo not given)	inactive	inactive	inactive	inactive	inactive	inactive	inactive	inactive	inactive	inactive
CCOC(=O)Nc1ccc(NCc2ccc(F)cc2)nc1N		inactive	inactive	inactive	inactive	inactive	inactive	inactive	inactive	inactive
CCOC(=O)C(C)(C)Oc1ccc(Cl)cc1		inactive	inactive	inactive	inactive	inactive	inactive	inactive	inactive	inactive
O=C1N(c2ccccc2)c2ccccc2C1(Cc1ccncc1)Cc1ccncc1	inactive		1 µM (active)	inactive	inactive	inactive	inactive	inactive	inactive	inactive
NC(=O)OCC(COC(N)=O)c1ccccc1		inactive	inactive	inactive	inactive	inactive	inactive	inactive	inactive	inactive
NCCCCCC(=O)O		inactive	inactive	inactive	inactive	inactive	inactive	inactive	inactive	inactive
NCCc1cnc[nH]1		inactive	inactive	inactive	inactive	inactive	inactive	inactive	inactive	inactive
O=C(CCCN1CCC(O)(c2ccc(Cl)cc2)CC1)c1ccc(F)cc1		inactive	inactive	inactive	inactive	inactive				
CC1COc2c(N3CCN(C)CC3)c(F)cc3c(=O)c(C(=O)O)cn1c23 (stereo not given)		inactive	inactive	inactive	inactive	inactive	inactive	inactive	inactive	inactive
C[C@H]1c2cccc(O)c2C(O)=C2C(=O)[C@]3(O)C(O)=C(C(N)=O)C(=O)[C@@H](N(C)C)[C@@H]3[C@@H](O)[C@@H]21	inactive		inactive	inactive	inactive	inactive	inactive	inactive	inactive	inactive
CS(=O)(=O)CCNCc1ccc(-c2ccc3ncnc(Nc4ccc(OCc5cccc(F)c5)c(Cl)c4)c3c2)o1		inactive	inactive	inactive	inactive	inactive	inactive	inactive	inactive	inactive
Cc1ccc(C(=O)Nc2ccc(S(=O)(=O)O)c3cc(S(=O)(=O)O)cc(S(=O)(=O)O)c23)cc1NC(=O)c1cccc(NC(=O)Nc2cccc(C(=O)Nc3cc(C(=O)Nc4ccc(S(=O)(=O)O)c5cc(S(=O)(=O)O)cc(S(=O)(=O)O)c45)ccc3C)c2)c1		inactive	inactive	inactive	inactive	inactive	inactive	inactive	inactive	inactive
